Luciferase inh – inhibitors of firefly (Photinus pyralis) luciferase; Potency, µM (titrated, usually from 115 µM), hits mostly inhibitors; hit rate 2.5% among 76,000; purified P. pyralis luciferase, luminescence, biochemical; AID 1347043; note: nearly all actives have a fitted effect of over 65% in size
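Inhibitors were tested against purified firefly luciferase in a biochemical, low-substrate format (both substrates at 10uM) and luminescence measured with a CCD imager.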
hNpr1 antagonist – human Npr1 receptor antagonism | HEK293 hNpr1 GloSensor cGMP, ANP-stimulated luminescence | P16066 | Potency, µM (titrated, usually from 46.3 µM), for the others: top-dose activity change, negative = inhibition, most hits filed as inhibitors | hit rate 1.6% among 76,000 | AID 1347048; calls by dose curve; note: nearly all actives have a fitted effect of over 60% in size
Target sequence (P16066 whole entry, looked up): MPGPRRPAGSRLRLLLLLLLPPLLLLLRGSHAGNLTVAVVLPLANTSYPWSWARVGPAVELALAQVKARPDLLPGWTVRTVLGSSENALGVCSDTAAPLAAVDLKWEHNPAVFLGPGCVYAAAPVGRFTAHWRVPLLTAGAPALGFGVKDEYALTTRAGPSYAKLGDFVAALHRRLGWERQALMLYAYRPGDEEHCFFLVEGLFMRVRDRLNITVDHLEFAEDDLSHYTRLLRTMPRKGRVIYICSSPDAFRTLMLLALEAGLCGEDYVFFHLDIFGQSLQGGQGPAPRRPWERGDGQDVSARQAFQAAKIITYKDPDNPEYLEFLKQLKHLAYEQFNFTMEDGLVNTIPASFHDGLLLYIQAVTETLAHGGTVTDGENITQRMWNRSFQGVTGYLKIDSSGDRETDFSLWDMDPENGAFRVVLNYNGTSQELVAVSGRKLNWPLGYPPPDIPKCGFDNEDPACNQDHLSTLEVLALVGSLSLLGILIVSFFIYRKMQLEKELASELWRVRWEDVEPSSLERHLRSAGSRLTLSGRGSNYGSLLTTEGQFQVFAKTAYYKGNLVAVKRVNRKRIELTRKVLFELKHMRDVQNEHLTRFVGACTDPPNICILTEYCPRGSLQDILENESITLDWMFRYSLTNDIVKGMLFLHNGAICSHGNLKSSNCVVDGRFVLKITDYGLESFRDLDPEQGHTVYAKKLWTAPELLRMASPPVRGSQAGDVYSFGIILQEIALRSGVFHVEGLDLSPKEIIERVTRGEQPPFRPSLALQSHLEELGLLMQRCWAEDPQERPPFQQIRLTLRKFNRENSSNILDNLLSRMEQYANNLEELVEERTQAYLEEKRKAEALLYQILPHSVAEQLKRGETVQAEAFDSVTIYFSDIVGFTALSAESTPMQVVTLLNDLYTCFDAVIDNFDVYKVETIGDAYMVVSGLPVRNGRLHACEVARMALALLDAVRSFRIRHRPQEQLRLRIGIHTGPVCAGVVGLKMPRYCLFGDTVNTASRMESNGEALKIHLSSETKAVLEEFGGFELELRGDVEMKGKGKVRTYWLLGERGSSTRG
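Compound pre-incubated 30 min at room temperature on GloSensor-loaded HEK293 cells stably carrying hNpr1 and the pGS-40F cGMP biosensor. Stimulation uses hNppA at 0.1 nM final; luminescence is taken at baseline and 20 min post-agonist.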
GPT2 inhibitor – inhibitors of human GPT2 alanine aminotransferase. Q8TD30. Potency, µM (series often up to 57.7 µM), for the others: at the top dose activity change, negative = inhibition, most hits filed as inhibitors. Recombinant GPT2, coupled pyruvate oxidase/HRP Amplex Red fluorescence. AID 1671188. hit rate 0.25% among 100,000; note: nearly all actives have a fitted effect of over 60% in size
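Fluorescence read-out: pyruvate from GPT2 turnover coupled to pyruvate oxidase, HRP and Amplex Red (0.2mM ThPP, 0.2U/mL PO and HRP, 50uM Amplex final). Substrates 250uM a-KG, 2mM L-alanine; enzyme 10ng/uL; 30 min RT.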
HEK cytotox – cytotoxic compounds in HEK 293 cells. HEK 293 viability, ATP luminescence (CellTiter-Glo), 48-72 h. Potency, µM (titrated, usually from 115 µM), inactives show top-dose activity change, negative = cytotoxicity, usual class: inhibitors. hit rate 6.6% among 94,000. AID 1345083; note: nearly all actives have a fitted effect of over 60% in size
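Viability of HEK 293 cells, plated at 250 cells/well, was judged by cellular ATP after compound treatment for 48 or 72 hr. Luminescence was imaged 10 min after CellTiter-Glo addition at room temperature.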
3T3 cytotox – NIH 3T3 cell cytotoxicity; hit rate 4.3% among 94,000; Potency, µM (top dose mostly 96.7 µM), for inactives: at the top dose activity change, negative = cytotoxicity, hits mostly inhibitors; NIH 3T3 viability, CellTiter-Glo ATP luminescence, 48-72 h; note: nearly all actives have a fitted effect of over 55% in size
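Viability of NIH 3T3 cells after 48 or 72 hr compound treatment at 37 °C was assessed by CellTiter-Glo, with luminescence imaged following a 10 min room-temperature step.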
Numbers without * were called inactive; i = inactive; ? = inconclusive; · = no result shown; [ ] = remark or other dose. An excerpt weighted towards active compounds, which were near 10% of everything screened. Unless noted, calls come from the whole dose curve; as a rule, active = well fitted curve in the direction sought with a large enough effect; inconclusive = small, poorly fitted or top-dose-only effect, or another doubt; inactive = no such curve, though single readings can be large; an effect the other way counts as inactive or inconclusive. % is set by controls: 0 for no effect and ±100 for the full control effect; potency is the fitted concentration of half-maximal effect.

SMILES	Luciferase inh	hNpr1 antagonist	GPT2 inhibitor	HEK cytotox	3T3 cytotox
O=C(NCc1ccncc1)C1CN(S(=O)(=O)c2cccs2)CC12CCCCC2 (configuration not stated)	i	-3%	4%	-3%	-9%
Cc1cccc(CN2CCCC3(CCN(c4cc(C)c5ccccc5n4)C3)C2=O)c1 (configuration not stated)	i	-29%	-10%	35µM*	?
Cc1ccccc1Nc1cnc2ccc(-n3ccnc3)nn12	i	4%[70.6 µM]	?	?	?
O=C(Cc1c[nH]c2ncc(-c3cccnc3)cc12)NCCc1ccccc1	i	-12%[70.6 µM]	0%[88.5 µM]	?	22µM*
COCCN1C[C@H]2COc3ccc(C)cc3[C@H]2N(C(=O)c2cccc(OC)c2)CCC1=O	·	·	·	?	-20%
O=C(Cc1ccccn1)N1CCCC(C(=O)N2CCC(c3ccccc3)CC2)C1 (configuration not stated)	·	·	i	-8%	1%
CCCCNC(=O)CC(c1cccc2c1OCO2)c1c[nH]c2c(CC)cccc12 (configuration not stated)	i	-13%	i	45µM*	?
O=C(NCCCc1ccccc1)C1CCCN1C(=O)c1cccc(-c2cccnc2)c1 (configuration not stated)	·	·	·	-17%	?
COCc1ccc2c(c1)c(OC(C)(C)C(=O)NCCN1CCOCC1)nn2Cc1cccnc1	i	5%	4%	-2%	?
O=c1[nH]c(C2CCN([S+](=O)([O-])c3cccc(C(F)(F)F)c3)CC2)nn1-c1ccccn1	·	·	i	?	?
COc1ccc(-c2cc(C(=O)NCc3cccc(OC)c3)c3cnn(C)c3n2)cc1	·	·	-4%	?	?
O=C(CN1C(=O)NC2(CCOCC2)C1=O)Nc1ccc2c(c1)OCCO2	45µM*	3%	i	2%	1%
COc1ccc(OC)c(S(=O)(=O)N2CCC(c3nc(-c4cccn4C)no3)CC2)c1	·	·	-9%	40µM*	?
CC(C)(C)c1ccc(-c2nc3c(N4CCN(Cc5ccc6nccnc6c5)CC4)cccc3[nH]2)cc1	·	·	i	·	·
CC1=C[C@@H](CN2C(=O)C(C)=C(C)C2=O)[C@H](C(C)C)C[C@H]1Cc1nc2ccccc2[nH]1	i	?	-14%[88.5 µM]	22µM*	25µM*
CN(C)c1cccc(-c2cnc(Nc3cccc(N[S+](C)(=O)[O-])c3)c3c2CCO3)c1	?	?	i	20µM*	?
Cc1ccc(NC(=O)C2CCN(C(=O)c3ncn4c3COC(c3ccc(F)cc3)C4)CC2)cc1Cl (configuration not stated)	28µM*	-12%	i	?	?
O=C(c1ccc(C(F)(F)F)cc1)N1CCCN(c2ccc3nnc(C4CC4)n3n2)CC1	·	·	·	-7%	-30%
COc1ccccc1CC(=O)N1CCC(Cc2nc(-c3ccccc3)no2)CC1	i	?	i	?	?
c1cc(CN2CCc3c(sc4ncnc(N5CCCC5)c34)C2)ccn1	i	-9%	?	-24%	?
Cc1ccc(-c2nc(C(=O)N3CCN(c4ccc(C)cc4C)CC3)no2)cc1	i	0%	i	?	?
O=C(C[C@@H]1CCNC[C@@H]1Cc1cc(COc2ccccc2)on1)N1CCN(c2ccc(F)cc2)CC1	i	-16%	-9%	22µM*	25µM*
Cc1ccc(C2Cn3cnc(C(=O)N4CCC(C(=O)NCCc5ccccc5)CC4)c3CO2)cc1 (configuration not stated)	?	4%	i	-3%	0%
O=C(NCC1CCCCC1)c1cc2n(n1)CC(c1ccc(Cl)cc1)OC2 (configuration not stated)	i	-7%	i	?	?
COCCc1noc(CC2CCOC3(CCN(Cc4cccc(OC)c4OC)CC3)C2)n1 (configuration not stated)	i	4%	i	-4%	2%
COc1ccc(CC(=O)NCCNC(=O)c2ccc(-c3cccc(C(F)(F)F)c3)cc2)cc1	·	·	·	25µM*	-24%
CCS(=O)(=O)N1CCCCCCNC(=O)[C@@H]2C[C@@H](C(=O)NCCc3c[nH]c4ccccc34)C[C@@H]21	i	-14%	-1%	35µM*	-13%
